Results: publication PMC4336329 (PLoS ONE, 2015)
The whole screen tested about 310,000 compounds, of which about 14,000 (4.5%) showed an effect of 50% or more. Effects have a minus sign here. This excerpt belongs to a sample that is enriched for strong results.

Molecular target: human ether-à-go-go-related gene (hERG) potassium channel (human, UniProt Q12809)
Experiment: primary screen, population patch clamp on CHO cells stably expressing hERG; higher = less effect of the substance
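Also: peak tail current of the secondary pulse compared with the same well before compound.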

Chain of human ether-à-go-go-related gene (hERG) potassium channel (Q12809 whole entry, looked up): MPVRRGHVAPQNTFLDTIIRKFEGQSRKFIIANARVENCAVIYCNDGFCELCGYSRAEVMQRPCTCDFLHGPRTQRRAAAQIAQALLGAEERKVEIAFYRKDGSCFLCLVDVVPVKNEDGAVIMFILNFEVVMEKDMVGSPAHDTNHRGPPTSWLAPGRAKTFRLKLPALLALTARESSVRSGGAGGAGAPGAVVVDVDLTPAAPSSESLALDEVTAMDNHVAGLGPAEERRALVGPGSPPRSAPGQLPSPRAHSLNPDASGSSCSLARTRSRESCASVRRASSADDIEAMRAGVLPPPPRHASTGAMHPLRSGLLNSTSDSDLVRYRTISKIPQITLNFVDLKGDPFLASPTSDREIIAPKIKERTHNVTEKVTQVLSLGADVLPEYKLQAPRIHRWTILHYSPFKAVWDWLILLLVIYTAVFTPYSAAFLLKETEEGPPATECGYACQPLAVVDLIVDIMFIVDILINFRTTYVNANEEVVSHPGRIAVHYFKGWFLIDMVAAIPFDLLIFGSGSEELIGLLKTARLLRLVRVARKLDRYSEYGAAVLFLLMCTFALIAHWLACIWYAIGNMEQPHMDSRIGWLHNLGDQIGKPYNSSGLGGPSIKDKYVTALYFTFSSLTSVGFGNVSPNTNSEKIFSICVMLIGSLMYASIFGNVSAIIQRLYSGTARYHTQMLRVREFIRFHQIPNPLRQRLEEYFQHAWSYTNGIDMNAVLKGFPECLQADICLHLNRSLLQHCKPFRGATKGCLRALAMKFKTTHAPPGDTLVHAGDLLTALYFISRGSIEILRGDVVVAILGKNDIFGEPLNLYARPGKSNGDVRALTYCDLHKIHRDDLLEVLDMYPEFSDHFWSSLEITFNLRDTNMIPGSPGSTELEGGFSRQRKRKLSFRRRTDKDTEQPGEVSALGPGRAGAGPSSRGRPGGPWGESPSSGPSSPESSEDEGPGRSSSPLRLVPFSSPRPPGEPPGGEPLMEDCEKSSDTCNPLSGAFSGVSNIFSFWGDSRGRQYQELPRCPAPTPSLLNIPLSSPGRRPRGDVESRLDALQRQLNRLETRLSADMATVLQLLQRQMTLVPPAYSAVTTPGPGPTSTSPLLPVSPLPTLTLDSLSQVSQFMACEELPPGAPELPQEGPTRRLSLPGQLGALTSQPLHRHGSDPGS

Structure (SMILES) | hERG current change (%, negative = inhibition) at 10uM
CCc1ccccc1NC(=O)CN1CCC(NC(=O)COC)CC1.Cl | 13.4%
CC1=N/C(=C/c2cc(Br)cc(Br)c2O)C(=O)O1 | 17%
Cc1c(OCC(=O)N2C[C@H]3C[C@@H](C2)c2cccc(=O)n2C3)ccc2c3c(c(=O)oc12)CCCC3 | -13.5%
Cc1cccc(CN2CCC(C(=O)Nc3ccc(-n4nc(C)cc4C)cc3)CC2)n1 | -25.2%
O=C(Cc1coc(-c2ccc(F)cc2)n1)Nc1ccccc1 | -15.4%
COc1ccc(C2(c3ccc(O)cc3O)CC(c3ccccc3Cl)NC(=S)N2)cc1 (centres unmarked) | -15%
Cc1ccc(NC(=O)c2ccc(CSc3nnnn3C)cc2)cc1 | -15.3%
CCCNC(=O)C1(CC2CC(c3ccccc3)=NO2)CCN(C(=O)C2(C)CC2)CC1 (centres unmarked) | -17%
O=C(O)CC1SC(N/N=C/c2ccc(Br)cc2)NC1=O (centres unmarked) | 6.6%
COc1ccc(N(C)S(=O)(=O)c2cccc(C(=O)NCC(c3ccco3)N3CCCC3)c2)cc1 (centres unmarked) | -33.9%
CCc1nc(SCc2ccccc2C)n[nH]1 | 26.9%
CCOC(=O)C1CCN(C(=O)COc2ccc(Cl)cc2C)CC1 | -46.1%
Cc1cc2nc(-c3ccc(SCC(=O)Nc4ccc(S(=O)(=O)N5CCCC5)cc4)nc3)[nH]c2cc1C | 8.52%
CCOc1ccc(S(=O)(=O)NC(C)C(=O)NCc2ccc3c(c2)OCO3)cc1 (centres unmarked) | 2.83%
O=C(CCNC(=O)c1ccc([N+](=O)[O-])cc1)Nc1nccs1 | 1.93%
CCC(C)[C@H](N)c1nnc(SCC(=O)Nc2cccc(Cl)c2)o1.Cl (some centres unmarked) | -15.6%
CCc1nc(SCC(=O)N2CCN(C(=O)c3ccco3)CC2)c2c3c(sc2n1)CCCC3 | -46%
Cc1ccc2nc(NC(=O)c3ccc(Br)o3)sc2c1 | 20.6%
CCN(CC)CCn1c2c(c(SCC(=O)Nc3nc4ccccc4s3)nc1=O)CCCC2 | -60.2%
COc1cccc(NC(=S)N(CCCN2CCCC(C)C2)Cc2cccs2)c1 (centres unmarked) | -67.4%
COc1cccc(-n2c(Cc3cc(=O)[nH]c(=O)[nH]3)nnc2SCC(=O)N2CCCCCC2)c1 | 0.34%
O=C(O)c1ccccc1NC(c1ccccc1)c1ccc(Cl)cc1 (centres unmarked) | 19.8%
CCOc1ccccc1NC(=O)CSc1nnc(-c2ccco2)n1Cc1ccco1 | -63.4%
CNC(=O)CN(C)S(=O)(=O)c1ccc(OC)c(Cl)c1 | 6.65%
CCC(C)C(NC=C1C(=O)OC(C)(C)OC1=O)C(=O)O (centres unmarked) | -4.97%
CC(C)NS(=O)(=O)c1ccc(NC(=O)NC2CCCCC2)cc1 | 1.79%
Cc1ccc(SCC(=O)OC(C)C(=O)NCc2ccccc2)cc1 (centres unmarked) | -1.8%

Structure (SMILES) | hERG current change (%, negative = inhibition) at 10uM
CC(=O)C1=C(C)NC(SCC(=O)c2ccc(Cl)c(Cl)c2)=C(C#N)C1c1ccco1 (centres unmarked) | 5.27%
COc1ccccc1NC(=O)CCN1C(=O)C2CC=C(Cl)CC2C1=O (centres unmarked) | -2.46%
Cc1ccccc1NC(=O)CSc1nnc2ccc(-c3cccnc3)nn12 | -33%
CCN(CC)S(=O)(=O)c1ccc(NC(=O)CCN2C(=O)C3CC=CCC3C2=O)cc1 (centres unmarked) | -30%
Cc1cc(CNC(=O)CC2C(=O)NCCN2Cc2ccccc2C(F)(F)F)nn1C (centres unmarked) | 9.04%
O=C(NCCS(=O)(=O)N1CCN(c2ccccc2F)CC1)c1ccc(Cl)cc1 | -55.5%
O=C(CSc1ncnc2c1nnn2Cc1ccc(F)cc1)NC1CCCCC1 | 11.8%
COc1ccc(-c2cc(CNS(=O)(=O)c3ccc(NC(C)=O)cc3)on2)cc1 | 18.6%
O=C(c1nc(SCc2ccc([N+](=O)[O-])cc2)n2ccccc12)C(F)(F)F | -71.1%
CN(C)S(=O)(=O)c1ccc(NC(=O)CN2CCC(Cc3ccccc3)CC2)cc1 | -32.8%
Cc1cccc2sc(N(CCN(C)C)C(=O)c3cc(Cl)sc3Cl)nc12.Cl | -22.7%
Cc1ccc2c(c1)nnn2C1CCN(CC(=O)NNC(=O)c2ccco2)CC1 | 37.1%
CCCCCc1ccc(CC(=O)O)cc1 | 11.4%
Cc1ccc(NC(=S)N2CCN(CCN3C(=O)c4cccc5cccc(c45)C3=O)CC2)cc1 | -1.29%
O=C(OCC(=O)c1cccs1)C1=COCCO1 | 19.7%
Br.CC(C)(C)C(=O)Cn1c(NCCO)nc2ccccc21 | 5.72%
COc1cc(C(=O)N(C)CC2CCN(CCc3cccc(C(F)(F)F)c3)CC2)ccc1C | -78.8%
Cc1cc2c(cc1C)N(Cc1ccc(Cl)cc1)C1=NCCCN12 | -69.8%
COC(=O)CNC(=O)CSc1nnc(-c2ccc(OC)cc2)n1CC(C)C | 4.97%
O=C(c1cccc(F)c1)N1CCCN(C(=O)c2cccc(F)c2)CC1 | -6.95%
COc1cc(OC)cc(C(=O)NCCCCc2ccccc2)c1 | -56%
O=C(Nc1ccccc1F)C1CCN(S(=O)(=O)c2cccnc2)CC1 | 9.24%
Cc1sc2ncnc(N3CCOCC3)c2c1C | -13.7%
Br.Cc1nc(-c2ccc(C(=O)O)cc2)cs1 | 7.39%
CCOC(=O)N1CCN(C(=O)C2CCCN(S(=O)(=O)c3ccc(OCC)cc3)C2)CC1 (centres unmarked) | -46.2%
CCOc1ccc2nc(C)cc(Nc3ccc4c(c3)OCCO4)c2c1.Cl | -72.4%
